Test [1] concerns the target ATP-dependent 6-phosphofructokinase (Trypanosoma brucei brucei) (UniProt O15648). In words: qHTS Assay to Find Inhibitors of T. brucei phosphofructokinase: hit validation (AID 492961).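 Note: luminescence reports ADP formed as PFK phosphorylates fructose-6-phosphate with ATP; % is set by controls: 0 for no effect and ±100 for the full control effect.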 An outline of the steps:
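Compounds titrated; %activity normalized to 0x and 1x enzyme controls, curve-fitted. Readout: ADP-Glo luminescence after 45 min room-temperature reaction of 1.25 nM PFK, 0.1 mM ATP, 0.5 mM F6P, pH 8.0.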
A general note: Quantitative high-throughput screening tests each substance at several concentrations.

The target of test [2] is Luciferin 4-monooxygenase (Photinus pyralis) (UniProt P08659). In words: Biochemical firefly luciferase enzyme assay for NPC (AID 624030).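 Note: purified P. pyralis luciferase at 10 nM with luciferin and ATP substrate; 0% = DMSO and -100% = full luciferase inhibition by PTC124 control; nearly all actives have a fitted effect of over 70% in size.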 An outline of the steps:
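Purified P. pyralis luciferase at 10 nM in 50 mM Tris Acetate (final), luminescence read within 5 minutes of enzyme addition to compounds. Activity normalised to PTC124 versus DMSO; concentration-response curves classed by r2, magnitude and activity.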

Test [3] in a line: qHTS profiling for inhibitors of Plasmodium falciparum proliferation (AID 504749).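 For activity, negative = inhibition: 0% = DMSO vehicle and full inhibition = artemisinin control.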 For all read-outs here: nearly all actives have a fitted effect of over 60% in size. Note: potency is the fitted concentration of half-maximal effect. The conditions noted are these: P. falciparum in erythrocytes, SYBR Green DNA, 72 h; for activity, negative = inhibition: at 28.7 µM (top of the series). In outline:
(§1)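 Each compound contacts P. falciparum-infected red blood cells for 72 h at 37 C; lysis buffer (Tris, EDTA, saponin, Triton X, SYBR Green I) is added and fluorescence measured next morning; values normalized to controls.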

A further test has as its system CP185. Described as above. To be noted: P. falciparum in erythrocytes, SYBR Green DNA, 72 h; series mostly up to 28.7 µM. In outline:
as §1

Another test relates to CP192. The test is described as above. The conditions noted are these: P. falciparum in erythrocytes, SYBR Green DNA, 72 h; series mostly up to 28.7 µM. In outline: as §1
The next test relates to CP211. Described as above. The conditions noted are these: P. falciparum in erythrocytes, SYBR Green DNA, 72 h; series mostly up to 28.7 µM. In outline: as §1
A further test concerns CP238. Described as above. The conditions noted are these: P. falciparum in erythrocytes, SYBR Green DNA, 72 h; series mostly up to 28.7 µM. In outline: as §1
The test system of another test is CP252. The test is described as above. The conditions noted are these: P. falciparum in erythrocytes, SYBR Green DNA, 72 h; series mostly up to 28.7 µM. In outline: as §1
For a further test, the system named is CP262. Described as above. To be noted: P. falciparum in erythrocytes, SYBR Green DNA, 72 h; series mostly up to 28.7 µM. An outline of the steps: as §1
The next test deals with CP265. Described as above. The conditions noted are these: P. falciparum in erythrocytes, SYBR Green DNA, 72 h; series mostly up to 28.7 µM. An outline of the steps: as §1
Another test deals with CP269. Described as above. The conditions noted are these: P. falciparum in erythrocytes, SYBR Green DNA, 72 h; series mostly up to 28.7 µM. An outline of the steps:
as §1

In the next test the test system is CP286. The test is described as above. The conditions noted are these: P. falciparum in erythrocytes, SYBR Green DNA, 72 h; series mostly up to 28.7 µM. An outline of the steps: as §1
The next test has as its system CP315. The test is described as above. To be noted: P. falciparum in erythrocytes, SYBR Green DNA, 72 h; series mostly up to 28.7 µM. In outline: as §1
The test system of the next test is CP329. Described as above. The conditions noted are these: P. falciparum in erythrocytes, SYBR Green DNA, 72 h; series mostly up to 28.7 µM. An outline of the steps: as §1
The next test deals with DFO2036. Described as above. To be noted: P. falciparum in erythrocytes, SYBR Green DNA, 72 h; series mostly up to 28.7 µM. In outline: as §1
Another test relates to Dd2. The description is as above. The conditions noted are these: P. falciparum in erythrocytes, SYBR Green DNA, 72 h; series mostly up to 28.7 µM. An outline of the steps:
as §1

The test system of another test is ECU. The description is as above. The conditions noted are these: P. falciparum in erythrocytes, SYBR Green DNA, 72 h; series mostly up to 28.7 µM. In outline:
as §1

For another test, the system named is FAB9. The test is described as above. The conditions noted are these: P. falciparum in erythrocytes, SYBR Green DNA, 72 h; series mostly up to 28.7 µM. An outline of the steps:
as §1

The next test relates to N140. The description is as above. The conditions noted are these: P. falciparum in erythrocytes, SYBR Green DNA, 72 h; series mostly up to 28.7 µM. An outline of the steps: as §1
A further test concerns JCK. Described as above. To be noted: P. falciparum in erythrocytes, SYBR Green DNA, 72 h; series mostly up to 28.7 µM. In outline:
as §1

Inconclusive results are not listed. A number with no mark means an inactive call. Active and inactive are the calls of the source. Calls come from the whole dose curve; as a rule, active = well fitted curve in the direction sought with a large enough effect; inconclusive = small, poorly fitted or top-dose-only effect, or another doubt; inactive = no such curve, though single readings can be large; an effect the other way counts as inactive or inconclusive.

The values below come from PubChem BioAssay (NCATS).

Luciferin 4-monooxygenase (Photinus pyralis), sequence (P08659 whole entry, looked up): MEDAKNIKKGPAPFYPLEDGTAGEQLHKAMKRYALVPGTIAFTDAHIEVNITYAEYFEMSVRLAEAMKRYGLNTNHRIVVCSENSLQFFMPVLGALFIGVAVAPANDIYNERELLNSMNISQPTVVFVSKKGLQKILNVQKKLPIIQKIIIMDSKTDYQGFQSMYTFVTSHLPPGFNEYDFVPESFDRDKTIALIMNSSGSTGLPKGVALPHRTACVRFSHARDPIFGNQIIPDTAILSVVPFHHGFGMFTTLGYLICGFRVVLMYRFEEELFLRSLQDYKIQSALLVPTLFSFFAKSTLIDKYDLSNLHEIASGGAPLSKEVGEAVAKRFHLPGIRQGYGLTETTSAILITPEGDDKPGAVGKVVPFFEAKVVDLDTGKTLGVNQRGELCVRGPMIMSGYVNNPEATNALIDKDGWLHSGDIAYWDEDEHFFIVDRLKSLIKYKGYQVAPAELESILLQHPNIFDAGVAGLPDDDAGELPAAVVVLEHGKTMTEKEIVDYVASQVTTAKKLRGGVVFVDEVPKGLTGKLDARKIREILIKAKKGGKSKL
ATP-dependent 6-phosphofructokinase (Trypanosoma brucei brucei), sequence (O15648 whole entry, looked up): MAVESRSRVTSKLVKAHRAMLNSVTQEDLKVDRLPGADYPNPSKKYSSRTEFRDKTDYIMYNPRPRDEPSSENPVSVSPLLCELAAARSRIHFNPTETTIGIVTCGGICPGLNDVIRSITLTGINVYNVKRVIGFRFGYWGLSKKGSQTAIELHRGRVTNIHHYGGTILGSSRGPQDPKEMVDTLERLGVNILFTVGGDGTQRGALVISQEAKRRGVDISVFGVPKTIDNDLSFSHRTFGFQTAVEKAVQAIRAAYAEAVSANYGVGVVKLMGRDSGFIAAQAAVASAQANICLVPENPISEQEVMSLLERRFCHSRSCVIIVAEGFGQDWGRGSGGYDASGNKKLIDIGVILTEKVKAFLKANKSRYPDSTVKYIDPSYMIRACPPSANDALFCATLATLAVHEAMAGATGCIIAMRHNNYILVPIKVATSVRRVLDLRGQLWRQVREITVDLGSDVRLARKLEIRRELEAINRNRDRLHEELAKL

On to `CCCCC(=O)OCC(=O)[C@]1(O)Cc2c(O)c3c(c(O)c2[C@H](OC2CC(NC(=O)C(F)(F)F)C(O)C(C)O2)C1)C(=O)c1c(OC)cccc1C3=O` (some centres not stated), for which the Potency result in test [1] and in test [2] was “inactive” in each case. Besides, the Potency in test [3] (parasite line A) was 2240 nM (active); in test [3] (parasite line B), 2510 nM (active); in the test on CP185, 2240 nM (active); in the test on CP192 it was 2390 nM (active); in the test with CP211 it was 1690 nM (active); in the test with CP238 it was 2510 nM (active). Further, the Potency was 2510 nM (active) in the test on CP252; 1900 nM (active) in the test on CP262; 3160 nM (active) in the test on CP265; 1690 nM (active) in the test on CP269; 1580 nM (active) with CP286; 1690 nM (active) in the test on CP315. The Potency is 3790 nM (active) in the test on CP329; 2510 nM (active) with DFO2036; 2240 nM (active) in the test on Dd2; 2510 nM (active) in the test on ECU; 11200 nM (active) in the test on FAB9; 2000 nM (active) with N140.

In the case of `CO[C@H]1C[C@@H]2CC[C@@H](C)[C@@](O)(O2)C(=O)C(=O)N2CCCC[C@H]2C(=O)O[C@H]([C@H](C)C[C@@H]2CC[C@@H](O)[C@H](OC)C2)CC(=O)[C@H](C)/C=C(\C)[C@@H](O)[C@@H](OC)C(=O)[C@H](C)C[C@H](C)/C=C/C=C/C=C/1C`, the Potency result in [1] and in [2] was “inactive” throughout. For the same compound, the Potency in test [3] (parasite line A) was 3550 nM (active); in [3] (parasite line B) it was 1780 nM (active); with CP185, 5620 nM (active); in the test on CP192 it was 4780 nM (active); with CP211, 4260 nM (active); with CP238 it was 3980 nM (active). The Potency in the test on CP252 was 2820 nM (active); with CP262, 4780 nM (active); in the test on CP265, 3160 nM (active); in the test on CP269, 4260 nM (active); in the test on CP286, 5010 nM (active); with CP315, 4260 nM (active). The Potency in the test on CP329 was 4260 nM (active); in the test on DFO2036, 1780 nM (active); with Dd2, 2820 nM (active); with ECU it was 2510 nM (active); in the test with JCK, 10000 nM (active); with N140 it was 1580 nM (active).

Take `CC[C@H](C)[C@H]1O[C@]2(CC[C@@H]1C)C[C@@H]1C[C@@H](C/C=C(\C)[C@H](O[C@@H]3C[C@H](OC)[C@H](O[C@@H]4C[C@H](OC)[C@@H](O)[C@H](C)O4)[C@H](C)O3)[C@@H](C)/C=C/C=C3\CO[C@@H]4[C@H](O)C(C)=C[C@@H](C(=O)O1)[C@]34O)O2`: the Potency result in [1] and in [2] was “inactive” throughout. In addition, the Potency in [3] (parasite line A) was 355 nM (active); in test [3] (parasite line B), 794 nM (active); with CP185 it was 1000 nM (active); with CP192 it was 1690 nM (active); with CP211, 1350 nM (active); in the test on CP238 it was 1260 nM (active). Also, the Potency is 794 nM (active) with CP252; 1200 nM (active) in the test on CP262; 794 nM (active) in the test on CP265; 1350 nM (active) in the test on CP269; 1260 nM (active) with CP286; 1350 nM (active) with CP329. The Potency with DFO2036 was 794 nM (active); in the test on Dd2 it was 2240 nM (active); in the test with ECU it was 891 nM (active); in the test on FAB9 it was 3160 nM (active); in the test with JCK, 15800 nM (active); in the test on N140, 1000 nM (active).

On to `O=C(O)c1ccc(N[C@@H]2OC[C@@H](O)[C@@H](O)[C@@H]2O)cc1`, for which the Potency entry (in test [1]; in test [2]; with CP185; with CP192; with CP211; in the test with CP238) was “inactive” in each case. Besides, the Potency entry in the test with CP252, with CP262, in the test with CP265, in the test on CP269, in the test with CP286 and with CP315 was “inactive” throughout. Also, the Potency result with CP329, in the test on DFO2036, with Dd2, with ECU, in the test with FAB9 and in the test with JCK was “inactive” in each case. Also, in the test on N140, the Potency entry was “inactive”. For the same compound, the activity, negative = inhibition was 8.43% in test [3] (parasite line A) and 9.05% in test [3] (parasite line B).

Take `CO/N=C(/C(=O)N[C@@H]1C(=O)N2C(C(=O)O)=C(CSc3cnns3)CS[C@H]12)c1csc(N)n1`: the Potency entry (in [1]; in test [2]; in the test with CP185; in the test with CP192; with CP211; with CP238) was “inactive” in each case. In addition, the Potency result with CP252, in the test with CP262, in the test with CP265, with CP269, in the test with CP286 and with CP315 was “inactive” throughout. In addition, the Potency entry in the test with CP329, in the test on DFO2036, in the test on Dd2, with ECU, with FAB9 and in the test on JCK was “inactive” in each case. Further, the Potency result in the test on N140 was “inactive”. The activity, negative = inhibition is 8.36% in test [3] (parasite line A) and 11.8% in test [3] (parasite line B).
